Measurements: PubChem BioAssay AID651821 (The Scripps Research Institute Molecular Screening Center, 2012)
Screen size: about 370,000 compounds; about 4,700 (1.3%) were called active. Shown is part of a subset that was picked to be rich in actives. Unmarked numbers belong to inactive results.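 The calls were made as follows: active = inhibition above the plate cutoff, the mean of all test compounds on that plate plus 3 SD (cut at about 35% in these data); inactive = the rest.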

Test: small molecules binding CAG repeat RNA – biochemical, fluorescence, primary screen (AID 651821);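 also: 0% = DMSO alone and 100% = 100 µM mitoxantrone as full dye displacement; higher means more dye released from RNA so lower well fluorescence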
Conditions: r(CAG) RNA repeat, TO-PRO-1 dye displacement fluorescence; at 3 µM; stronger effect = higher value

| Structure (SMILES) | inhibition |
| --- | --- |
| COc1ccccc1-c1nnc(NC(=O)c2ccc3ncsc3c2)o1 | 10.6% |
| Cc1ccc(S(=O)(=O)N2[C@@H](c3ccccc3F)C(C(=O)O)=CC[C@H]2c2ccc(Cl)cc2)cc1 | 60.2% (active) |
| Cc1ccc(S(=O)(=O)N2CCN(C(=O)c3ccccc3-c3nc4ccccc4s3)CC2)c(C)c1 | -1.03% |
| Cc1ccc(S(=O)(=O)N(C)CC(=O)NCCc2c[nH]c3ccccc23)cc1 | 0.8% |
| CN(C(N)=NC(=O)/C=C/c1ccccc1)C(C#Cc1ccccc1)Cc1ccccc1 (stereo not given) | 3.26% |
| CCC(C(=O)Nc1ncccn1)(C(F)(F)F)C(F)(F)F | -0.05% |
| COc1ccc(NS(=O)(=O)c2cc(NC(=O)CC(=O)c3ccc([N+](=O)[O-])cc3)ccc2C)cc1 | 42.4% (active) |
| CCOC(=O)[C@]12CCCC3=C1N(CCC3)C(=O)[C@@H](CC(=O)NCC13CC4CC(CC(C4)C1)C3)C2 | -1.58% |
| Cc1ccccc1-c1ccc2c(c1)O[C@@H](CN(C)Cc1ccc(C(=O)O)cc1)[C@@H](C)CN([C@H](C)CO)S2(=O)=O | 51.3% (active) |
| COc1ccc(-c2cc(C(=O)NC(C(=O)O)C(C)C)c(C)o2)cc1OC (stereo not given) | 6.76% |
| Cc1ccccc1OS(=O)(=O)c1cccc([N+](=O)[O-])c1 | 0.69% |
| CCOC(=O)c1cccc(NC(=O)CN(C)S(=O)(=O)c2ccc(-c3cocn3)s2)c1 | 2.95% |
| CCc1nnc(NC(=O)C2CCCN2S(=O)(=O)c2ccccc2)s1 (stereo not given) | -1.9% |
| C=C1c2c(Cl)ccc(O)c2C(O)=C2C(=O)[C@]3(O)C(O)=C(C(N)=O)C(=O)[C@@H](N(C)C)[C@@H]3[C@@H](O)C12 (stereo not given in full) | 87.2% (active) |
| CC1CCCN(S(=O)(=O)c2ccc(C(=O)Nc3nnc(-c4ccncc4)o3)cc2)C1 (stereo not given) | 35% (active) |
| CC1(NC(=O)CCS(=O)(=O)c2ccc(Cl)cc2)CCS(=O)(=O)C1 (stereo not given) | 2.03% |
| Clc1cccc2c1C1CC2CCN1Cc1ccccc1 (stereo not given) | 1.58% |
| CC(C)(C)C1C/C(=C/c2ccco2)C(=O)/C(=C/c2ccco2)C1 (stereo not given) | 44.8% (active) |
| CCC(C)n1[nH]c(=O)cc1N (stereo not given) | -0.11% |
| Cc1ccc(-n2c(SCC(=O)Nc3ccc(S(=O)(=O)Nc4nccs4)cc3)nnc2-c2ccncc2)cc1 | 67.7% (active) |
| COc1ccc(C(CNC(=O)c2cccc(NS(=O)(=O)c3ccc(C)c(F)c3)c2)N2CCCC2)cc1 (stereo not given) | 2.37% |
| O=C(CNS(=O)(=O)c1ccccc1F)N1CCN(c2ccccn2)CC1 | -0.14% |
| O=C(Nc1ccc(S(=O)(=O)Nc2nccs2)cc1)c1cc(=O)[nH]c2ccccc12 | 25.9% |
| Cc1coc2cc3oc(=O)c(CCC(=O)O)c(C)c3cc12 | -1.41% |
| Cc1cccc(C(=O)Nc2c(-c3ccc(F)cc3)nc3ncccn23)c1 | 0.58% |
| CC1(OC(=O)C2CCCC2)C(=O)C=C2C=C(c3ccc(C#N)cc3)OC=C2C1=O (stereo not given) | 50.7% (active) |
| COc1ccc(CNC(=O)COC(=O)C2=Cc3ccccc3OC2)cc1 | 78.9% (active) |
| O=c1oc2ccccc2c(NC2CCCCC2)c1NS(=O)(=O)c1ccc(Cl)cc1 | 5.21% |

| Structure (SMILES) | inhibition |
| --- | --- |
| CC(C)=CCCC1(C)C=Cc2c(ccc3c2[nH]c2cc(O)c(C)cc23)O1 (stereo not given) | 50.7% (active) |
| C=CCN1C(=O)[C@H](CC(=O)N2CCN(C(=O)OCC)CC2)[C@@]2(C(=O)OCC)CCCC=C12 | 0.1% |
| COc1ccc(-n2c(SCC(=O)Nc3ccccc3-c3ccccc3)nnc2-c2cccnc2)cc1 | 0.96% |
| COc1ccc(CC(N)c2csc(NC(=O)Nc3ccc(C(C)C)cc3)n2)cc1 (stereo not given) | 30.9% |
| Cc1noc(C)c1S(=O)(=O)Nc1ccc(C(=O)O)cc1 | -0.8% |
| COc1ccc(CSc2nnc(-c3cccc(C)c3)n2C)cc1 | -0.02% |
| CC1(C(=O)NS(=O)(=O)c2cccs2)CCN1C(=O)Cc1ccc(-c2ccccc2)cc1 (stereo not given) | 40.2% (active) |
| CCCCN(C(C)=O)c1ccc2c(c1)C1CC2CCN1Cc1ccccc1 (stereo not given) | -3.96% |
| COc1ccc(NC(=O)CSc2nnnn2-c2cccc(OC)c2)cc1 | 1.33% |
| O=S(=O)(NCCc1ccc(Cl)cc1)c1cccs1 | -4.34% |
| Cc1ccc(Cn2cc(COC(=O)N(C)Cc3ccccc3)nn2)cc1 | 0.63% |
| c1ccc(Cc2c(-c3ccco3)nc3c4ccccc4ccn23)cc1 | 13.8% |
| COC(=O)c1ccccc1-n1cc(COC(=O)NCCc2ccccc2)nn1 | 1.18% |
| CC(=NNC(N)=O)c1ccc(Cl)c(-n2cccc2)c1 | 1.94% |
| CCN(C(=O)[C@@H](C1CC1)[C@@H](O)c1ccc2ccccc2c1)c1ccccc1 | -1.86% |
| COc1ccccc1C(=O)N1O[C@]23C=C[C@]14C[C@@H](O)CC[C@]4(C)C2CC[C@]1(C)[C@@H]([C@H](C)/C=C/[C@H](C)C(C)C)CC[C@H]13 (stereo not given in full) | 4.71% |
| Cc1ccc(OCCC(=O)Nc2ccc(S(=O)(=O)Nc3nccs3)cc2)cc1 | 36.9% (active) |
| Cc1ccc(C(=O)O)cc1-c1ccc(/C=C2\SC(=O)N(CC(=O)Nc3ccc4c(c3)OCO4)C2=O)o1 | 56% (active) |
| O=C(CCn1nnc2ccccc2c1=O)N[C@@H](Cc1c[nH]c2ccccc12)C(=O)O | 2.19% |
| Cc1oc2c(C)c3oc(=O)c(CC(=O)N[C@@H](CC(C)C)C(=O)N[C@@H](Cc4ccccc4)C(=O)O)c(C)c3cc2c1C | 15.8% |
| Nc1nc2c(ncn2[C@@H]2O[C@H](C(=O)N[C@H](Cc3ccccc3)C(=O)NCC3CCCCC3)[C@@H](O)[C@H]2O)c(=O)[nH]1 | 6.66% |
| COC(=O)c1ccc(NC(=O)CSc2nc(N)c(NC(=O)c3ccc(Br)o3)c(=O)[nH]2)cc1 | 8.43% |
| CCC1CCCCN1C(=S)NC(=O)c1ccco1 (stereo not given) | 0.91% |
| COc1ccccc1CCNC(=O)C1CCN(C(=O)/C=C/c2ccccc2)CC1 | -7.33% |
| CCC(=O)Nc1ccc2c(c1)C(=O)N(C)[C@@H]1CC[C@@H](CC(=O)NCCc3ccccc3)O[C@H]1CO2 | 0.85% |
| COc1ccccc1C(=O)Nn1cnnc1 | -5.43% |
| C/C(Cc1ccccc1)=N\NC(=O)CNC(=O)c1cccc(Br)c1 | 1.32% |
